Laboratory results: PubChem BioAssay (NCI)
The panel holds about 83,000 compounds, 20% with a hit somewhere; the sample as a whole holds those more often.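 Testing used 96-well plates and a 48-hour single-concentration exposure. Example: -40 means 40% of the starting cells died.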 Values without a mark were called inactive. The source made the active and inactive calls. How the source made its calls: active means growth percent below 10; inactive means the rest.

Columns and labels:
Assay in all cases: NCI-60 one-dose screen, 48 h (100 = growth as untreated, 0 = no growth, -100 = all killed)
Settings in all cases: 10 µM unless noted
SK-MEL-2 melanoma = system: SK-MEL-2 melanoma
EKVX NSCLC = system: EKVX NSCLC
SN12C renal = system: SN12C renal
UO-31 renal = system: UO-31 renal
ACHN renal = system: ACHN renal
A498 renal = system: A498 renal
CCRF-CEM leukemia = system: CCRF-CEM leukemia
MOLT-4 leukemia = system: MOLT-4 leukemia
CAKI-1 renal = system: CAKI-1 renal
TK-10 renal = system: TK-10 renal

Compound	growth (SK-MEL-2 melanoma)	growth (EKVX NSCLC)	growth (SN12C renal)	growth (UO-31 renal)	growth (ACHN renal)	growth (A498 renal)	growth (CCRF-CEM leukemia)	growth (MOLT-4 leukemia)	growth (CAKI-1 renal) [%]	growth (TK-10 renal) [%]
COc1cnc2c(c1)C(=O)c1c-2n(CCCN2CCCC2)c(=O)c2cc(F)ccc12	23.1%	4.91% (active)	9.02% (active)	-96.2% (active)	-67.7% (active)	-92.8% (active)	0.937% (active)	-19.5% (active)		
C[C@@H]1[C@H]2[C@H](C=C3[C@@H]4CC[C@H]5Cc6nc7c(nc6C[C@]5(C)[C@H]4C[C@@H](O)[C@@]32C)C[C@@H]2CC[C@H]3C4=C[C@@H]5O[C@@]6(CC[C@](C)(CO)O6)[C@@H](C)[C@@]5(O)[C@@]4(C)[C@H](O)C[C@@H]3[C@@]2(C)C7)O[C@]12CCC(C)(C)O2	30.8%	21.8%	67.9%	-6.3% (active)	42.5%	-72.6% (active)	2.79% (active)	-21.1% (active)		
CC(=O)N1N=C(c2ccc(Nc3ccnc4cc(Cl)ccc34)cc2)CC1c1ccc(Cl)cc1 (configuration not stated)	54.1%	36.4%	61.9%	24.1%		43.9%	31%	34.2%	44.7	
CN1CCN(c2nc3scc(-c4ccccc4)c3c(=O)[nH]2)CC1	104%	90.3%	100%	81.4%	107%	91%	103%	95.5%		
c1ccc2nc(Cn3c[n+](Cc4ccc5ccccc5n4)c4ccccc43)ccc2c1	28.9%	74.7%	22.7%	79.5%	103%	51.1%	34.9%	31.9%		
COc1cnc2c(c1)C(=O)c1c-2n(CCCNC(C)C)c(=O)c2cc(F)ccc12	-5.42% (active)	-20.8% (active)	-4.41% (active)	-89.9% (active)		-89% (active)	-1.1% (active)	-22.9% (active)		
C[C@H](C(=O)N[C@@H](Cc1ccc(-c2ccccc2)cc1)C(=O)NC1CC(C)(C)NC(C)(C)C1)c1ccc(-c2ccccc2)c(F)c1	-54.9% (active)	-7.01% (active)	-50.7% (active)	-85.5% (active)	-86.9% (active)	-4.66% (active)	-20.9% (active)	-42.4% (active)		
COc1ccc(C2=NN(C(C)=O)C(c3c(C)nn(-c4ccccc4)c3N3CCOCC3)C2)cc1 (configuration not stated)	106%	88.2%	91.9%	77.2%	95%	91.3%	95.4%	88%		
COc1cnc2c(c1)C(=O)c1c-2n(CCCNC2=NCCS2)c(=O)c2cc(F)ccc12	90.7%	67.5%	36.7%	15.9%	6.18% (active)	-52.4% (active)	0.88% (active)	0.0786% (active)		
N#CC(C#N)C(C#N)C#N	109%	99.7%	99.9%	89.1%	107%	99%	105%	96.4%		
Cc1cc2c(cc1C)[n+](Cc1ccc3ccccc3n1)cn2Cc1ccc2ccccc2n1	-32% (active)	39.6%	15.2%	53.2%	56.5%		15.1%	7.97% (active)		
COc1ccc2nc(-c3ccc(Cl)cc3)cc(-c3nnc(SCC(=O)Nc4ccc(C(C)=O)cc4)n3-c3ccccc3)c2c1	91.5%	101%	114%	84.4%		100%	108%	83%		
CN[C@@H]1C(OC2[C@H](O[C@H]3[C@H](O)[C@@H](O)[C@H](N=C(N)N)[C@@H](O)[C@@H]3N=C(N)N)OC(C)[C@]2(O)CO)OC(CO)C(O)C1O (some centres not stated)	112%	113%	108%	102%	114%		101%	92.7%	107	
Cc1cnc2nc(-c3ccc(N(C)C)cc3)cn2c1	101%	91.7%	103%		112%	107%	83.3%		108	97.6
COc1cnc2c(c1)C(=O)c1c-2n(CCCN2CCC(O)CC2)c(=O)c2cc(F)ccc12	3.49% (active)	2.5% (active)	9.71% (active)	-89.4% (active)	-58% (active)		-2.05% (active)	-19.2% (active)		
OCc1n(Cc2ccc3ccccc3c2)cc[n+]1Cc1ccc2ccccc2c1	67.7%	83.3%	41.7%	83.5%	109%	72.7%	34.2%	47.5%		
CCNCCCn1c2c(c3ccc(F)cc3c1=O)C(=O)c1cc(OC)cnc1-2	-3.1% (active)	-14.4% (active)	1.58% (active)	-90.7% (active)	-47.5% (active)	-91.2% (active)	1.07% (active)	-15.6% (active)		
